Results published in PubChem BioAssay (Tox21).
“And” between values parts separate entries of the source, which are not always exact repeats. Identical values can stand only once. Records with an inconclusive call do not appear. Some structures have more than one record in an assay (separate samples or runs), and their calls can disagree. The source made the active and inactive calls. Unless noted, the call rests on the fitted dose curve; in most records, active means well fitted curve in the direction sought with a large enough effect in the repeat runs; inconclusive means weak or mixed curves; inactive means no such curve, though single readings can be large; an effect the other way counts as inactive or inconclusive.

Columns and labels:
[1] = qHTS assay to identify small molecule antagonists of the vitamin D receptor (VDR) signaling pathway - cell viability counter screen (AID 743225); further: nearly all actives have a fitted effect of over 50% in size; further: potency means the concentration at half of the fitted maximal effect
Procedure, shortened: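 Cells (VDR-UAS-bla HEK 293T) are plated, rested 4 h at 37C, dosed with compound and 3 nM final 1-alpha,25-dihydroxy vitamin D3, and incubated 16 h. Viability is taken from CellTiter-Glo luminescence in the reporter wells.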

[2] = qHTS assay to identify small molecule agonists of the NFkB signaling pathway - cell viability counter screen (AID 1159515; calls by dose curve; further: nearly all actives have a fitted effect of over 55% in size)
Procedure, shortened: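 Counter screen run alongside the NFkB-bla agonist assay: ME-180 reporter cells exposed to compounds for 5 hr, then lysed with CellTiter-Glo in the same wells. Luminescence, read after 30 min, reflects viable cells.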

[3] = qHTS assay to identify small molecule agonists of the endoplasmic reticulum stress response signaling pathway (AID 1159516; active means well fitted activation curve with a large enough effect in the signal ratio in the repeat runs, not every such curve was filed as active; the % refers to the signal ratio)
Procedure, shortened: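 For this screen, HeLa cells stably carrying beta-lactamase under the ER stress response element received test compounds, positive controls or DMSO for 5 hr at 37 C; B/G FRET substrate was then added and dual-wavelength emission recorded.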

[4] = qHTS assay to identify small molecule antagonists of the retinoid-related orphan receptor gamma (ROR-gamma) signaling pathway - cell viability counter screen (AID 1159520); further: nearly all actives have a fitted effect of over 50% in size; further: potency means the concentration at half of the fitted maximal effect
Procedure, shortened: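 Tet-on ROR gamma CHO cells (1,000/well) were plated 4 hr, given compounds in DMSO for 2 hr at 37 C, then induced with 1 uM final doxycycline for 16 hr. Viability was read as ATP by CellTiter-Glo luminescence after 30 min.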

[5] = target: Nuclear receptor ROR-gamma (Homo sapiens) (UniProt P51449); assay: qHTS assay to identify small molecule antagonists of the retinoid-related orphan receptor gamma (ROR-gamma) signaling pathway (AID 1159521; further: nearly all actives have a fitted effect of over 50% in size; further: potency means the concentration at half of the fitted maximal effect)
Procedure, shortened: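 RORγ antagonism is scored from reduced reporter luminescence in Tet-on CHO cells. Induction used 1 uM final doxycycline hyclate for 16 h at 37 C, following a 2 h compound exposure.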

[6] = qHTS assay to identify small molecule agonists of the AP-1 signaling pathway - cell viability counter screen (AID 1159525; calls by dose curve; further: nearly all actives have a fitted effect of over 55% in size)
Procedure, shortened: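 Each titration point was normalised to DMSO and tetra n-octyl ammonium bromide controls. The read was Cell Titer Glo luminescence after 30 min at RT, following 5 h compound exposure of ME-180 AP-1-bla cells at 37 °C.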

[7] = qHTS assay to identify small molecule agonists of the AP-1 signaling pathway (AID 1159526; calls by dose curve)
[8] = target: Retinoic acid receptor RXR-alpha (Homo sapiens) (UniProt P19793); assay: qHTS assay to identify small molecule agonists of the RXR signaling pathway (AID 1159527; calls by dose curve; further: nearly all actives have a fitted effect of over 35% in size; further: potency means the concentration at half of the fitted maximal effect)
Chain of Retinoic acid receptor RXR-alpha (Homo sapiens) (P19793 whole entry, looked up): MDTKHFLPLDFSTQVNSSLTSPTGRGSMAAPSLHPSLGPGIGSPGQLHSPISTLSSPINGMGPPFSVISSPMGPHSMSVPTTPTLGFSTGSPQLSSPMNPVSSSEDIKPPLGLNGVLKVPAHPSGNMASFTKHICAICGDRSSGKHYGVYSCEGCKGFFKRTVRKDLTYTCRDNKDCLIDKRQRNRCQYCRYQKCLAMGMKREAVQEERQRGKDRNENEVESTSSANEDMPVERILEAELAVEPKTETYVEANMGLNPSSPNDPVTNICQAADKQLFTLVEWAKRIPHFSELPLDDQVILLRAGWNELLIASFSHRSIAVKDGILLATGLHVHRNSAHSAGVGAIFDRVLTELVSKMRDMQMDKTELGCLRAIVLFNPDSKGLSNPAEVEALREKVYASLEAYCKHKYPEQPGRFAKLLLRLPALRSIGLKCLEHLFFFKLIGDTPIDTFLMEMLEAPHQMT
Procedure, shortened: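 qHTS of the Tox21 10K library in GeneBLAzer RXR-alpha HEK 293T cells carrying a beta-lactamase reporter […]; 16 hr treatment, 9-cis retinoic acid as agonist control, FRET read-out.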

[9] = qHTS assay to identify small molecule agonists of the RXR signaling pathway - cell viability counter screen (AID 1159529); further: nearly all actives have a fitted effect of over 50% in size; further: potency means the concentration at half of the fitted maximal effect
Procedure, shortened: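 Cell viability is measured by CellTiter-Glo luminescence, 30 min at room temperature, in wells already read for beta-lactamase. Engineered HEK 293T cells (RXR-alpha-UAS-bla) are dosed 16 hr at 37 C. Tetraoctyl ammonium bromide serves as positive control.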

[10] = qHTS assay to identify small molecule antagonists of the retinoid acid receptor (RAR) signaling pathway - cell viability counter screen (AID 1159551); further: nearly all actives have a fitted effect of over 35% in size
Procedure, shortened: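 Measured by luminescent ATP detection, viability reflects C3RL4 cells treated 6 h at 37 C with test chemicals in the presence of 1 uM (final) retinol.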

[11] = qHTS assay to identify small molecule antagonists of the retinoic acid receptor (RAR) signaling pathway (AID 1159552; further: nearly all actives have a fitted effect of over 50% in size; further: potency means the concentration at half of the fitted maximal effect)
Procedure, shortened: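 Quantitative HTS in C3RL4 RARE-luciferase reporter cells. Compounds were added with 1 uM (final) retinol; luminescence was read after 6 hr.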

[12] = qHTS assay to identify small molecule agonists of the retinoic acid receptor (RAR) signaling pathway (AID 1159553); conditions: C3RL4 RARE luciferase reporter, agonist, 6 h; activation: at 73.3 µM (top of the series) unless noted; further: potency means the concentration at half of the fitted maximal effect
Procedure, shortened: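 6 hr compound exposure (DMSO vehicle) of overnight-plated C3RL4 RARE-luc cells at 37 C; luminescence quantified after 30 min RT with luciferase reagent.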

[13] = qHTS assay to identify small molecule agonists of the endoplasmic reticulum stress response signaling pathway - cell viability counter screen (AID 1159517; calls by dose curve; further: nearly all actives have a fitted effect of over 50% in size; further: potency means the concentration at half of the fitted maximal effect)
Procedure, shortened: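 Cytotoxicity of test compounds toward ESRE-bla HeLa cells was assessed after 5 hr exposure. The luminescent CellTiter-Glo signal was measured 30 min after reagent addition.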

[14] = qHTS assay to identify small molecule antagonists of the estrogen related receptor (ERR) signaling pathway - cell viability counter screen (AID 1224818)
Procedure, shortened: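 Compounds dissolved in DMSO were applied to ERR cells seeded at 2,000 per well 6 h earlier. Cell viability followed 17.5 h later via 30-min CellTiter-Fluor fluorescence.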

[15] = qHTS assay to identify small molecule antagonists of the estrogen related receptor signaling pathway with the pleiotropic PPARgamma coactivator (PGC) cell viability counter screen (AID 1224822)
Procedure, shortened: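 Counter screen for cell viability: PGC/ERR cells, 6 h pre-incubation after plating, 17.5 h compound exposure at 37 C, fluorescence from CellTiter-Fluor after 30 min.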

Measured: Potency

c1ccc(-c2cccc(-c3ccccc3)c2)cc1
active: [12] 6.93 µM and 4.86 µM
not listed: [13] | [14] | [15]
inactive: all other assays above

CC(O)CCO (centres undefined)
not listed: [4] | [13] | [14] | [15]
inactive: all other assays above

c1ccc(P(c2ccccc2)c2ccccc2)cc1
inactive: [1] | [2] | [5] | [6] | [7] | [8] | [9] | [10]

CCc1cccc(CC)c1N(COC)C(=O)CCl
inactive: [1] | [2] | [13] | [4] | [6] | [7] | [9] | [10]

O=S(=O)(Oc1ccc(Cl)cc1)c1ccc(Cl)cc1
not listed: [4] | [8] | [14] | [15]
inactive: all other assays above

CCCCCc1cc(O)cc(O)c1
not listed: [1] | [7] | [11] | [12] | [14] | [15]
inactive: all other assays above

C=CC(=O)OCCO
not listed: [2] | [11] | [12] | [13] | [14] | [15]
inactive: all other assays above

Cc1ccc2c(c1N)C(=O)c1ccccc1C2=O
active: [12] 1.7 µM and 1.93 µM
not listed: [3] | [14] | [15]
inactive: all other assays above

C=CCc1ccc2c(c1)OCO2
not listed: [14] | [15]
inactive: all other assays above

O=P(Oc1ccccc1)(Oc1ccccc1)Oc1ccccc1
inactive: [1] | [2] | [3] | [6] | [7] | [10]

O=C(O)CC[N+](=O)[O-]
not listed: [4]
inactive: all other assays above

CN(C)c1ccc(C(=O)c2ccc(N(C)C)cc2)cc1
active: [12] 1.21 µM and 1.22 µM
not listed: [14] | [15]
inactive: all other assays above

Nc1cccnc1
not listed: [4] | [14] | [15]
inactive: all other assays above

N[C@@H](Cc1ccc(N(CCCl)CCCl)cc1)C(=O)O
active: [4] 16.8 µM | [5] 11.7 µM and 13.3 µM
not listed: [8] | [11] | [13] | [14] | [15]
inactive: all other assays above

CC(C)NC(C)C
not listed: [2] | [13] | [14] | [15]
inactive: all other assays above

CC(C)(c1cc(Cl)c(O)c(Cl)c1)c1cc(Cl)c(O)c(Cl)c1
active: [13] 43.7 µM and 43.6 µM
inactive: [1] | [2] | [3] | [5] | [6] | [8] | [9] | [10]

CN(C)C(=O)Nc1ccc(Cl)cc1
not listed: [11] | [12] | [14] | [15]
inactive: all other assays above

COc1ccc(C(CN(C)C)C2(O)CCCCC2)cc1 (centres undefined)
not listed: [5] | [11] | [12] | [13]
inactive: all other assays above

CCCCCCCCC(=O)NCc1ccc(O)c(OC)c1
not listed: [3] | [8] | [12] | [14] | [15]
inactive: all other assays above

CC(C)(OOC(C)(C)c1ccccc1)c1ccccc1
not listed: [8] | [9] | [13] | [14] | [15]
inactive: all other assays above

CNC(=O)Oc1cccc2c1OC(C)(C)O2
not listed: [5] | [11] | [12] | [14] | [15]
inactive: all other assays above

C[C@]12CCC(=O)C(O)=C1CC[C@@H]1[C@@H]2CC[C@]2(C)C(=O)CC[C@@H]12
inactive: [1] | [2] | [3] | [13] | [6] | [7] | [8] | [10]
27.3 µM (active) and inactive: [5]

c1ccc(N=Nc2ccccc2)cc1
not listed: [4] | [13] | [14] | [15]
inactive: all other assays above

CCC(C)(C)c1ccc(O)cc1
not listed: [4] | [11] | [12] | [14] | [15]
inactive: all other assays above

Nn1cnnc1
not listed: [13] | [14] | [15]
inactive: all other assays above

NNC(N)=S
active: [9] 18.1 µM
not listed: [7] | [8] | [12] | [14] | [15]
inactive: all other assays above

O=C(CCl)c1ccccc1
inactive and 54.5 µM (active): [5]
not listed: [4] | [14] | [15]
inactive: all other assays above

CCN(CC)C(=O)SCc1ccc(Cl)cc1
not listed: [4] | [12] | [14] | [15]
inactive: all other assays above

C=CCN(CC=C)C(=O)C(Cl)Cl
not listed: [11] | [12] | [13] | [14] | [15]
inactive: all other assays above

CCCCNC(=O)n1c(NC(=O)OC)nc2ccccc21
active: [12] 13.6 µM
not listed: [13] | [14] | [15]
inactive: all other assays above

CCC(=O)O[C@H]1CC[C@H]2[C@@H]3CCC4=CC(=O)CC[C@]4(C)[C@H]3CC[C@]12C
43.6 µM (active) and inactive: [1]
48.6 µM (active) and inactive: [5] | [11]
active: [9] 49 µM
not listed: [8] | [13] | [14] | [15]
inactive: all other assays above

CCN(CC)C(=O)/C(Cl)=C(\C)OP(=O)(OC)OC
not listed: [14] | [15]
inactive: all other assays above

O=[N+]([O-])c1c(Cl)c(Cl)c(Cl)c(Cl)c1Cl
6.89 µM (active) and inactive: [8]
not listed: [14] | [15]
inactive: all other assays above

c1nc[nH]n1
not listed: [11] | [12] | [13] | [14] | [15]
inactive: all other assays above
